Compounds with a hit are over-represented: about 7.3% of the library has one in this group of screens.
Tau FP inhib: qHTS for Inhibitors of Tau Fibril Formation, Fluorescence Polarization; AID 1468, 2008; hit rate 0.39% among 280,000; Microtubule-associated protein tau (Homo sapiens), P10636; Potency, µM (doses to about 57.7 µM), inactives show top-dose activity, negative = inhibition, usual class: inhibitors; K18 P301L tau heparin fibrillization, Alexa594 FP, 6 h; also: nearly all actives have a fitted effect of over 55% in size
Target sequence (P10636 561-689 P618L limits assumed): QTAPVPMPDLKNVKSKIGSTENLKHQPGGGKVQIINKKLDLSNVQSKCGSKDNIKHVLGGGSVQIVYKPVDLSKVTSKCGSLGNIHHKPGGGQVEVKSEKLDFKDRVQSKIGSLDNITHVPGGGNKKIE
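Steps: dispense K18 P301L tau (15 uM plus 0.24 uM Alexa 594 tracer, final) in pH 7 sodium acetate; add compound; add heparin (20 uM final); incubate 6 hr, 37 C; add ThT (30 uM final); after 1 hr ambient, read FP.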
RORg inh: qHTS for inhibitors of ROR gamma transcriptional activity; Nuclear receptor ROR-gamma (Mus musculus), P51450; Drosophila S2 Gal4-RORgamma UAS-luciferase reporter, 20 h; Potency, µM (series often up to 53.6 µM), for the others: at the top dose activity change, negative = inhibition, actives largely listed as inhibitors; hit rate 5.4% among 310,000; AID 2551, 2010; also: nearly all actives have a fitted effect of over 60% in size
Target sequence (P51450 whole entry, looked up, the tested form may be a part): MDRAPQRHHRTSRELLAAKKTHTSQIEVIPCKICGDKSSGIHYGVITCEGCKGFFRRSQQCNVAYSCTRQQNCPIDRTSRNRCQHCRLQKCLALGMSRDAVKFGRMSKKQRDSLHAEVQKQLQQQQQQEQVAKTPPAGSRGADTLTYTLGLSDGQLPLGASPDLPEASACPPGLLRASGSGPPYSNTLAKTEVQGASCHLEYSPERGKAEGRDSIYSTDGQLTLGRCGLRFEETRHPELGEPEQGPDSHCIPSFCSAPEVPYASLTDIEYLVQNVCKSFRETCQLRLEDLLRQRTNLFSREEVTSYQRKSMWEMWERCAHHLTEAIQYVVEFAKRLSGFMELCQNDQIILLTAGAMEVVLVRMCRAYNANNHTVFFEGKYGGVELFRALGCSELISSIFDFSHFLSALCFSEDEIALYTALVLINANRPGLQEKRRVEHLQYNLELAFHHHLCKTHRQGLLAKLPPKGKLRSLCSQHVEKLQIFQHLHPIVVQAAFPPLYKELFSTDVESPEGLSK
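Drosophila S2 cells stably expressing Gal4-DBD/mouse RORγ fusion under metallothionein promoter plus UAS-luciferase; compound 1 h, then 700 uM CuSO4 induction for 20 h at ambient temperature; inhibition read as reduced luminescence.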
Tau fluor counter: Counterscreen qHTS for Inhibitors of Tau Fibril Formation, Fluorescence Polarization; tau K18 P301L Alexa594 fluorescence, heparin fibrillization; Potency, µM (series often up to 57.7 µM), without a hit: at the top dose activity change, negative = decrease; hit rate 0.93% among 280,000; also: nearly all actives have a fitted effect of over 55% in size
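Human K18 P301L tau (15 uM unlabeled plus 0.24 uM Alexa 594-labeled, final) in 100 mM sodium acetate pH 7 was mixed with compound and 20 uM heparin and incubated 6 hr at 37 C.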
VP16 counter: VP16 counterscreen qHTS for inhibitors of ROR gamma transcriptional activity | AID 2546, 2010 | Potency, µM (titrated, usually from 53.6 µM), without a hit: at the highest dose activity, negative = inhibition, hits mostly inhibitors | hit rate 3.5% among 310,000 | Drosophila S2 Gal4-VP16 UAS-luciferase, luminescence, 20 h;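 also: Gal4-VP16 expression switched on by copper sulfate through the metallothionein promoter; nearly all actives have a fitted effect of over 50% in size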
Tau ThT inhib: qHTS for Inhibitors of Tau Fibril Formation, Thioflavin T Binding | recombinant tau K18 P301L (four-repeat tau fragment), heparin-induced fibrillization, ThT fluorescence | Potency, µM (series often up to 57.4 µM), for inactives: top-dose activity, negative = inhibition, hits mostly inhibitors | hit rate 2.1% among 270,000; also: nearly all actives have a fitted effect of over 55% in size
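Heparin-induced (20 uM) aggregation of recombinant human K18 P301L tau, 15 uM unlabeled with 0.24 uM labeled, pH 7 acetate buffer, 6 hr at 37 C with compound. Fibrils quantified by 30 uM ThT fluorescence after 1 hr ambient incubation.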
The depositor's hits bear a star; ? = inconclusive; . = not tested or not shown; [ ] = remark or other dose. Calls follow the shape of the dose curve; as a rule, active = well fitted curve in the direction sought with a large enough effect; inconclusive = small, poorly fitted or top-dose-only effect, or another doubt; inactive = no such curve, though single readings can be large; an effect the other way counts as inactive or inconclusive. % is scaled to controls: 0 for no effect and ±100 for the full control effect; potency is read from the fitted curve at half-maximal effect.

SMILES	Tau FP inhib	RORg inh	Tau fluor counter	VP16 counter	Tau ThT inhib
O=C1C2CCCN2C(c2ccc(Cl)cc2)N1c1nccs1 (centres undefined)	-10%	13µM*	-13%	-22%	?
O=C(C1CCN(c2ncnc3c2sc2cccc(F)c23)CC1)N1CCOCC1	6%	-6%	-11%	-27%	-18%
O=C(c1cc(-c2cccc(O)c2)on1)N1CCCCC1	7%	0.71µM*	5%	-18%	-6%
CC[C@H](C)[C@@H](NC(=O)O[C@@H]1Cc2cc(Br)ccc2O[C@H]1c1cccc(OC)c1)C(=O)OC	-1%	12%	-9%	-12%	-5%
C#CCn1cc(/C=N/NC(=O)c2cc3ccccc3o2)c2ccccc21	15%	18µM*	?	?	?
Cc1ccc(-n2c(COc3cccc(C)c3)n[nH]c2=S)cc1	-9%	?	-14%	?	-5%
CCN(CC)c1ccc(Nc2nc(N3CCOCC3)c3ccccc3n2)cc1	17%	-42%	?	11µM*	?
Nc1n[nH]c(N)c1N=Nc1ccc(Cl)cc1Cl	7%	?	?	0%	3.5µM*
IC(I)I	.	3%	.	6%	.
COc1ccccc1/C=N/NC(=O)C(=O)Nc1ccccc1OC(F)(F)C(F)F	-1%	-5%	-18%	1%	-19%
CC(/C=N/n1c(-c2ccco2)n[nH]c1=S)=C\c1ccco1	2%	?	-24%	?	?
O=C(/C=C/c1c(F)cccc1Cl)Nc1nc2ccccc2[nH]1	-18%	4.5µM*	-4%	?	2%
COc1ccccc1C(=O)NC(=S)N1CCCc2ccccc21	-2%	7.9µM*	-3%	?	4%
CCCOC(=O)c1ccc(Oc2c(-c3ccc(O)cc3O)n[nH]c2C)cc1	-12%	?	-9%	-20%	-5%
CC(=O)NNc1ncnc2c1cnn2-c1ccccc1	?	-33%	-6%	-14%	-4%
CN(Cc1ccccc1)S(=O)(=O)c1ccc(NC(=S)NC(=O)C(C)(C)C)cc1	-12%	13µM*	-18%	?	-17%
O=[N+]([O-])c1ccccc1/C=N/n1c(C2CCCCC2)n[nH]c1=S	-6%	?	-2%	35µM*	1%
COc1ccc(NC(=S)N(CCCN2CCOCC2)C(C)c2cc3cccc(OC)c3o2)cc1 (centres undefined)	?	-2%	-15%	-8%[10 µM]	-8%
COc1ccc(C(=O)NN2CCOCC2)cc1	.	-17%	.	-9%	.
COc1cccc(=O)c2c(C)n(-c3cc(C)cc(C)c3)c(C)c12	?	-20%	-15%	-5%	28µM*
OCCN1CCN(Cc2cc(Cl)c3cccnc3c2O)CC1	?	5.6µM*	-29%	10µM*	?
COc1ccc(C(=O)NC(=S)NCCc2ccccc2)cc1	-11%	10µM*	-18%	?	-11%
COc1ccc(/C=N/NC(=S)NCC2CCCO2)cc1 (centres undefined)	-1%	2.8µM*	-4%	11µM*	2%
CCOC(=O)c1c(-c2ccccc2)csc1NC(=O)CSc1nnc(C)s1	-2%	?	-24%	?	?
O=C1CN(C(=O)COc2ccc(Cl)cc2Cl)C(c2ccccc2)c2cc(F)ccc2N1 (centres undefined)	-12%	.	-22%	.	-10%
SMILES	Tau FP inhib	RORg inh	Tau fluor counter	VP16 counter	Tau ThT inhib
Nc1nonc1-n1nnc(C(=O)N/N=C/c2cccc(F)c2)c1-c1ccccc1	.	-4%	.	3%	.
CCN(CC)c1ccc(/C=N/NC(=O)c2ccc(O)cc2)cc1	16%	1.1µM*	?	2.5µM*	3.2µM*
COc1ccc(-c2cc(C(=O)N3CCCCCC3)no2)cc1	.	-37%	.	-19%	.
COc1ccc(NC(=O)C2CCCN(c3ncnc4c3nc3n4CCCCC3)C2)c(OC)c1 (centres undefined)	3%	.	-2%	.	-1%
N#C/C(=C\c1cc2ccccc2nc1N1CCOCC1)C(=O)Nc1ccc(N2CCOCC2)cc1	-6%	-6%	?	3%	14µM*
C[C@@]12CCC(OC(=O)c3ccccc3)CC1CCc1ccccc12 (some centres undefined)	-10%	-7%	-8%	8%	-7%
CC1(C)S/C(=N/N=C/c2ccco2)NC1=O	2%	13µM*	4%	7.9µM*	-1%
O=C(Nc1nc2n(n1)C(c1ccc(F)cc1)C=C(c1ccccc1)N2)c1cccc([N+](=O)[O-])c1 (centres undefined)	-5%	.	0%	.	4%
CCOc1ccc(CC(=O)Nc2c(C(=O)c3ccccc3)oc3ccc(Cl)cc23)cc1OCC	?	.	-18%	.	14%
CCOC(=O)N1CCC(NC(=O)c2ccc3c(c2)N(Cc2cc(C)ccc2C)C(=O)c2ccccc2S3(=O)=O)CC1	-3%	.	-11%	.	1%
CC1=NN(c2nc(-c3ccc(F)cc3)cs2)C(=O)C1	11%	13µM*	-25%	-8%	?
CCn1c2ccccc2c2cc(NC(=O)Cc3ccc(S(=O)(=O)N4CCOCC4)s3)ccc21	13%	35%	7.9µM*[quencher]	4%	?
CCCCN(C)c1nc2c(S(=O)(=O)c3ccc(CC)cc3)nnn2c2ccc(Cl)cc12	-10%	.	-14%	.	-2%
Cc1ccc(NC(=O)C2CC2c2ccccc2)c([N+](=O)[O-])c1 (centres undefined)	.	?	.	16%	.
COc1ccccc1Nc1ncc(-c2cccs2)s1	-8%	-16%	16µM*[quencher]	1%	14µM*
CCOC(=O)CCc1c(C)c2ccc(OCc3cc([N+](=O)[O-])ccc3OC)c(C)c2oc1=O	4%	22%	-9%	-9%	-7%
CCN(CC(=O)NC(C)(C)C)Cc1nc2c(Br)cc(Br)cc2c(=O)[nH]1	7%	0.71µM*	-14%	3.2µM*	-13%
O=C(O)C/C(=C\c1cc2c(cc1Br)OCO2)c1nc2ccccc2s1	.	-10%	.	7%	.
O=C(NC(=S)NCCC1=CCCCC1)c1ccccc1Br	-9%	3.5µM*	-25%	3.2µM*	?
COc1ccc(N2CC(C(=O)Nc3cccnc3)CC2=O)cc1 (centres undefined)	.	4%	.	-3%	.
Cc1nn(CC(=O)N2CCN(c3ccccc3)CC2)c(=O)c2cc3sccc3n12	3%	.	-4%	.	0%
NC(=S)NC1CC2CC1C1C=CCC21 (centres undefined)	5%	28µM*	-5%	-2%	-5%
COC(=O)c1c(NC(=O)c2ccccc2F)sc(C(=O)N2CCOCC2)c1C	.	-24%	.	-5%	.
Cc1ccc(/C=N/NC(=S)NC2CCS(=O)(=O)C2)cc1 (centres undefined)	-2%	7.9µM*	-3%	5µM*	-8%
c1ccc(CNc2c3c(nc4ncnn24)CCCC3)nc1	-7%	7.1µM*	-1%	-1%[0.365 µM]	-10%

Bioassay records as filed in PubChem.
